The values below come from PubChem BioAssay AID540303 (National Center for Advancing Translational Sciences (NCATS), 2011).

The campaign covered roughly 330,000 compounds. About 1,000 (0.3%) were called active. Not shown: some 3% with an inconclusive outcome. Calls come from the whole dose curve; as a rule, active = well fitted inhibition curve with a large enough effect; inconclusive = small, poorly fitted or top-dose-only effect; inactive = no such curve, though single readings can be large or run the other way; tested in mouse RAW 264.7 cells. Many of the other results were omitted from the sample, so actives are more common in it than they were.
% is set by controls: 0 for no effect and ±100 for the full control effect; potency is the fitted concentration of half-maximal effect.

The nature of the assay: qHTS for Inhibitors of Cell Surface uPA Generation. Note: nearly all actives have a fitted effect of over 55% in size. The conditions noted are these: cell surface uPA generation assay; series mostly up to 38.3 µM; activity change, negative = inhibition: at the top concentration. An excerpt:
The overall objective of this project is to perform a quantitative high throughput screen (qHTS) to identify novel compounds that inhibit the generation of cell surface urokinase activity. The urokinase plasminogen activator (uPA) is one of the two primary endogenous systems that mediate plasminogen activation into plasmin. Members of this system, including uPA and its receptor (uPAR), are overexpressed in several malignant tumors. This system plays a major role in adhesion, migration, invasion and metastasis of cancer cells. Small molecule inhibitors of the uPA system will serve as probes to understand the molecular mechanisms of the uPA cascade and better understanding the microenvironmental circumstances that facilitate the activation of plasminogen by uPA, and finally may provide novel candidate agents for anticancer drug therapy.
[…] […] Upon inhibition of the uPA activation cascade, the subsequent cell surface uPA activity-dependent translocation of LF into the cytoplasm is inhibited. ATP-Lite is used to measure intracellular ATP concentrations, which remain increased if LF entry into the cytoplasm is inhibited. This validation assay was performed using a small set of validation compounds.
NIH Chemical Genomics Center [NCGC]
NIH Molecular Libraries Probe Centers Network [MLPCN]
Assay Submitter (PI): Thomas Bugge, National Institute of Dental and Craniofacial Research, NIH
Cultured RAW 264.7 were dispensed into 1536-well clear bottom, white walled tissue culture plates at a density of 4000 cells/well and were incubated overnight (12-16 h) at 37 C in a 5% CO2 incubator. Serially diluted compounds in 23 nl DMSO were added to cells. […] Compound and reagent-treated plates were incubated for 24 h at 37 C in a 5% CO2 incubator. Perkin Elmer ATPlitetrade mark 1 step (3 ul) was then added to each well. Luminescence was detected using a Perkin Elmer ViewLuxtrade mark plate reader.
1.Dispensing RAW 264.7 cells into 1536-well, white walled tissue culture plates at a density of 4000 cells/well (4 uL).
2.Incubation at 37 C in a 5% CO2 incubator overnight.
3.Serially diluting compounds (1:5 serial dilution; 0.0024 uM to […] final concentration) in 23 nl DMSO.
5.Incubating the compound and reagent-treated plates for 24 hours at 37 C in a 5% CO2 incubator.
6.Adding ATP-Lite (3 ul).
7.Reading plates by ViewLux with an exposure length of 5 seconds.
For orientation: In qHTS, concentration-response curves come from the screen itself.
Consider `CC(=O)Nc1ccc(Nc2c3ccccc3nc3ccccc23)cc1`, for which the Potency is 1 µM (active).
Consider `O=C(Nc1ncccc1O)c1ccc(S(=O)(=O)N2CCCCCC2)cc1`, for which the “activity change, negative = inhibition” value is 0.388% (inactive).
Still for that read-out and setting: the figure for `c1ccc2c(c1)OC1OC2Oc2ccccc21` is 12.3% (inactive).
Turning to `Cc1ccc(S(=O)(=O)CCC(=O)OCC(=O)N(C)Cc2ccccc2)cc1`, the “activity change, negative = inhibition” value is 4.47% (inactive).
With `CCOc1ccccc1NC(=S)C(=C([O-])c1ccc2c(c1)OCCO2)[n+]1ccc(CC)cc1`, the “activity change, negative = inhibition” value was -8.87% (inactive).
As to `NC(=S)NN=C1CCCC(C(F)(F)F)C1` (stereo unspecified), the “activity change, negative = inhibition” value was -2.84% (inactive).
`CC1C(C)N(C(=O)CCl)c2ccccc2N1C(=O)CCl` (stereo unspecified): the “activity change, negative = inhibition” value was -9.43% (inactive).
For `COc1ccccc1N1CCN(C(=O)c2ccc(Cl)c(S(=O)(=O)N3CCCC3)c2)CC1`, the “activity change, negative = inhibition” value was -0.654% (inactive).
`O=C1C[C@@H]2c3c(cccc3CN1Cc1ccccc1)C[C@@H](O)[C@H]2O`: the “activity change, negative = inhibition” value is 4.62% (inactive).
Same read-out and setting: to `Oc1ccccc1CN1CCN(C(c2ccccc2)c2ccccc2)CC1` belongs 7.27% (inactive); to `Cc1ccc(C(=O)N2CCN(C(=O)N3CCOCC3)CC2)cc1`, 1.5% (inactive); to `O=c1[nH]c2c(c(=O)n1-c1ccccc1)CCO2`, 3.17% (inactive).
`COc1ccc(CNCCCn2cnc3c(OCc4ccccc4)ncnc32)cc1`: the “activity change, negative = inhibition” value is -11.6% (inactive).
With `O=C(Nc1ccc(S(=O)(=O)Nc2nccs2)cc1)c1cc(-c2ccncc2)nc2ccccc12`, the “activity change, negative = inhibition” value is 1.2% (inactive).
As for `COc1cccc(/C=N/Nc2ccc(S(=O)(=O)Nc3ccccc3C(=O)O)cc2[N+](=O)[O-])c1O`, the “activity change, negative = inhibition” value is 0.183% (inactive).
The same measure, in the same setting: to `COc1cc(/C=N/N=C(\N)c2nonc2N)cc(OC)c1OC` belongs 2.87% (inactive).
For `Cc1cc(C)c([N+](=O)[O-])cc1-c1ccc(/C=N/NC(=O)c2nonc2N)o1`, the “activity change, negative = inhibition” value is 2.06% (inactive).
As for `CC1CN(Cc2ccccc2)C(=S)NC1=O` (stereo unspecified), the “activity change, negative = inhibition” value is 1.89% (inactive).
For the molecule `Cc1oc2c(c1C(=O)N1CCOCC1)C(=O)c1ccccc1C2=O`, the Potency was 2.51 µM (active).
Regarding `Cc1ccc(CNC(=O)Cn2cnc3c(NCc4ccccc4)ncnc32)o1`, the Potency was 11.2 µM (active).
With `COc1cc(C2c3cc4c(cc3C(O)C3COC(=O)C23)OCO4)cc(OC)c1OC` (stereo unspecified), the “activity change, negative = inhibition” value is -8.49% (inactive).
On to `O=C(O)c1ccc(Cn2cnc3c(=S)nc[nH]c32)cc1`, for which the “activity change, negative = inhibition” value is -3.45% (inactive).
As for `Cc1ccccc1-c1ccc(Nc2ccc(C(=O)N3CCOCC3)cc2)nn1`, the “activity change, negative = inhibition” value was -5.32% (inactive).
Still for that read-out and setting: the figure for `CC(C)(C)S(=O)(=O)N1Cc2cc(CO)cc(CCO)c2[C@H]1CCO` is 2.5% (inactive); for `C/C(=N\Nc1ccccc1)c1cccs1` it is -0.263% (inactive).
`CC(C)(C)OC(=O)N1CCC(C(=O)Nc2cccc(C(=O)NCCc3ccccc3)c2)CC1`: the “activity change, negative = inhibition” value is 21% (inactive).
Take `O=[N+]([O-])c1ccc(NS(=O)(=O)c2ccccc2)c(Cl)c1`: the “activity change, negative = inhibition” value is -0.654% (inactive).
`CCc1ccc(C(=O)C(C)OC(=O)CN2C(=O)NC3(CCCC3)C2=O)cc1` (stereo unspecified): the “activity change, negative = inhibition” value is -1.56% (inactive).
Consider `CSCCC(NC(=O)COc1ccccc1)C(=O)OCc1ccc(Cl)cc1` (stereo unspecified), for which the “activity change, negative = inhibition” value was 1.9% (inactive).
On the same count and under the same terms, the figure for `CCc1c(Nc2ccccc2Cl)nc(N)[nH]c1=O` is -10.9% (inactive).
With `COc1ccc(-c2cc3ncccc3cn2)cc1`, the Potency was 10 µM (active).
`O=C(N/N=C/c1ccccn1)c1ccc(S(=O)(=O)N2CCCCCC2)cc1`: the “activity change, negative = inhibition” value is 5.59% (inactive).
For `CN(C(=O)c1cccc(NC(=O)Cc2cccc(NC(=O)C3CCCN(C(=O)C4CC4)C3)c2)c1)C1CCC1` (stereo unspecified), the “activity change, negative = inhibition” value was 14.2% (inactive).
As for `COc1cccc(/C=N/Nc2ccc(Cl)nn2)c1`, the “activity change, negative = inhibition” value was 5.63% (inactive).
In the case of `CCOc1ccc(/C=C(/C#N)c2nnc(N3CCOCC3)n2-c2ccccc2)cc1OC`, the “activity change, negative = inhibition” value was -3.57% (inactive).
`CCOc1ccccc1N1CCN(C(=O)c2ccc3[nH]c(C)c(C)c3c2)CC1`: the Potency was 2.51 µM (active).
As for `O=C(NCCCn1ccnc1)c1ccccc1F`, the “activity change, negative = inhibition” value is 1.64% (inactive).
As for `O=C(NCCCn1ccnc1)c1cc(Br)c(Br)s1`, the “activity change, negative = inhibition” value is 5.42% (inactive).
Consider `CCCCC(=O)NC(c1ccc(OC)c(OC)c1)c1ccc2cccnc2c1O` (stereo unspecified), for which the “activity change, negative = inhibition” value is -13.8% (inactive).
Consider `O=C1CC(N2CCN(C(c3ccccc3)c3ccccc3)CC2)C(=O)N1` (stereo unspecified), for which the “activity change, negative = inhibition” value was -0.34% (inactive).
`CC1=CC(=NNS(=O)(=O)c2ccc([N+](=O)[O-])cc2)CC(C)(C)C1`: the “activity change, negative = inhibition” value is -2.04% (inactive).
Regarding `Cc1cn(C2CC(O)C(CO)O2)c(=O)n(CCCc2ccccc2)c1=O` (stereo unspecified), the “activity change, negative = inhibition” value was -2.05% (inactive).
Turning to `Cc1onc(-c2c(F)cccc2Cl)c1C(=O)Nc1cccc(S(=O)(=O)N2CCCCC2)c1`, the “activity change, negative = inhibition” value is -0.171% (inactive).
Turning to `COC(=O)CNC(=O)c1cc(-c2ccncc2)nc2ccccc12`, the “activity change, negative = inhibition” value was -0.0987% (inactive).
Consider `O=S1(=O)CSCS(=O)(=O)C1`, for which the “activity change, negative = inhibition” value was 2.84% (inactive).
Still for that read-out and setting: to `Cc1ccsc1/C=N/Nc1ccc(Cl)nn1` belongs 11.8% (inactive); to `O=C(Cc1ccc(S(=O)(=O)N2CCOCC2)s1)Nc1ccc(Br)c(C(F)(F)F)c1`, -17.8% (inactive); to `CC(C)[C@@H](C(=O)OCC(=O)c1ccc2c(c1)NC(=O)CO2)N1C(=O)c2ccccc2C1=O`, 0.762% (inactive).
Still for that read-out and setting: the figure for `Cc1[nH]c2ccc(C(=O)N3CCN(C)CC3)cc2c1C` is -8.89% (inactive).
Take `CCCCCCCCNS(=O)(=O)CCNC1CCCCC1`: the “activity change, negative = inhibition” value was 6.43% (inactive).
Consider `O=C(NCc1ccc2c(c1)OCO2)c1cc([N+](=O)[O-])ccc1N1CCOCC1`, for which the Potency was 2.82 µM (active).
As to `O=C(CCNC(=O)c1ccc(Cl)cc1)NC1CCCc2ccccc21` (stereo unspecified), the Potency was 5.62 µM (active).
Consider `O=C(NN=Cc1ccccc1O)NN=Cc1ccccc1O`, for which the “activity change, negative = inhibition” value was -13.6% (inactive).
In the case of `CSCCC(NC(=O)COc1ccccc1)C(=O)N1CCN(c2cccc(C(F)(F)F)c2)CC1` (stereo unspecified), the “activity change, negative = inhibition” value was -9.29% (inactive).
`Oc1ccc(Br)cc1/C=N/Nc1ccccn1`: the Potency is 2.82 µM (active).
Turning to `O=C(CCC(=O)N1CCN(S(=O)(=O)c2ccc(Cl)cc2)CC1)NCc1cccc(C(F)(F)F)c1`, the Potency is 12.6 µM (active).
